# Laboratory results reported in article PMC11062922 (Nature Chemical Biology, 2023).
# Read-outs that look alike come from different tables or passages of the source.
# Assays:
# Conditions in all cases: read-out: apparent Kd, n = 1
# TBK1 = test system: TBK1
# TGFBR1 = test system: TGFBR1
# TNK1 = test system: TNK1
# [1] = compound concentrations:100 nM and 1000 nM (sheet 'Lestaurtinib' of Supplementary Table 1),run:Lestaurtinib_02473_R3,Plate:MR010
# [2] = compound concentrations:100 nM and 1000 nM (sheet 'Lestaurtinib' of Supplementary Table 1),run:Lestaurtinib_02487_R2,Plate:MR012
# [3] = compound concentrations:100 nM and 1000 nM (sheet 'Lestaurtinib' of Supplementary Table 1),run:Lestaurtinib_02496_R2,Plate:MR013
# [4] = compound concentrations:100 nM and 1000 nM (sheet 'Lestaurtinib' of Supplementary Table 1),run:Lestaurtinib_02566_R1,Plate:MR014
# [5] = compound concentrations:100 nM and 1000 nM (sheet 'Lestaurtinib' of Supplementary Table 1),run:Lestaurtinib_02566_R2,Plate:MR014
# [6] = compound concentrations:100 nM and 1000 nM (sheet 'Lestaurtinib' of Supplementary Table 1),run:Lestaurtinib_02584_R3,Plate:MR017
# [7] = compound concentrations:100 nM and 1000 nM (sheet 'Lestaurtinib' of Supplementary Table 1),run:Lestaurtinib_02606_R1,Plate:MR019
# [8] = compound concentrations:100 nM and 1000 nM (sheet 'Lestaurtinib' of Supplementary Table 1),run:Lestaurtinib_02741_R3,Plate:MR023
# [9] = compound concentrations:100 nM and 1000 nM (sheet 'Lestaurtinib' of Supplementary Table 1),run:Lestaurtinib_02752_R2,Plate:MR025
# [10] = compound concentrations:100 nM and 1000 nM (sheet 'Lestaurtinib' of Supplementary Table 1),run:Lestaurtinib_02765_R2,Plate:MR026
# [11] = compound concentrations:100 nM and 1000 nM (sheet 'Lestaurtinib' of Supplementary Table 1),run:Lestaurtinib_02766_R1,Plate:MR027
# [12] = compound concentrations:100 nM and 1000 nM (sheet 'Lestaurtinib' of Supplementary Table 1),run:Lestaurtinib_02766_R3,Plate:MR027
# [13] = compound concentrations:100 nM and 1000 nM (sheet 'Lestaurtinib' of Supplementary Table 1),run:Lestaurtinib_02802_R1,Plate:MR029
# [14] = compound concentrations:100 nM and 1000 nM (sheet 'Lestaurtinib' of Supplementary Table 1),run:Lestaurtinib_02339_R2,Plate:MR001
# [15] = compound concentrations:100 nM and 1000 nM (sheet 'Lestaurtinib' of Supplementary Table 1),run:Lestaurtinib_02339_R3,Plate:MR001
# [16] = compound concentrations:100 nM and 1000 nM (sheet 'Lestaurtinib' of Supplementary Table 1),run:Lestaurtinib_02364_R3,Plate:MR002
# [17] = compound concentrations:100 nM and 1000 nM (sheet 'Lestaurtinib' of Supplementary Table 1),run:Lestaurtinib_02367_R2,Plate:MR003
# [18] = compound concentrations:100 nM and 1000 nM (sheet 'Lestaurtinib' of Supplementary Table 1),run:Lestaurtinib_02437_R3,Plate:MR007
# [19] = compound concentrations:100 nM and 1000 nM (sheet 'Lestaurtinib' of Supplementary Table 1),run:Lestaurtinib_02438_R2,Plate:MR008
substance,measurement,setting,value
Lestaurtinib,potency estimated from few doses,"TBK1; compound concentrations:100 nM and 1000 nM (sheet 'Lestaurtinib' of Supplementary Table 1),run:Lestaurtinib_02473_R2,Plate:MR010",1370 nM
same,potency estimated from few doses,TBK1; [1],851 nM
same,potency estimated from few doses,"TBK1; compound concentrations:100 nM and 1000 nM (sheet 'Lestaurtinib' of Supplementary Table 1),run:Lestaurtinib_02482_R1,Plate:MR011",1350 nM
same,potency estimated from few doses,"TBK1; compound concentrations:100 nM and 1000 nM (sheet 'Lestaurtinib' of Supplementary Table 1),run:Lestaurtinib_02482_R2,Plate:MR011",1320 nM
same,potency estimated from few doses,"TBK1; compound concentrations:100 nM and 1000 nM (sheet 'Lestaurtinib' of Supplementary Table 1),run:Lestaurtinib_02487_R1,Plate:MR012",950 nM
same,potency estimated from few doses,TBK1; [2],1510 nM
same,potency estimated from few doses,TBK1; [3],1240 nM
same,potency estimated from few doses,"TBK1; compound concentrations:100 nM and 1000 nM (sheet 'Lestaurtinib' of Supplementary Table 1),run:Lestaurtinib_02496_R3,Plate:MR013",1350 nM
same,potency estimated from few doses,TBK1; [4],854 nM
same,potency estimated from few doses,TBK1; [5],1410 nM
same,potency estimated from few doses,"TBK1; compound concentrations:100 nM and 1000 nM (sheet 'Lestaurtinib' of Supplementary Table 1),run:Lestaurtinib_02577_R1,Plate:MR016",807 nM
same,potency estimated from few doses,TBK1; [6],1410 nM
same,potency estimated from few doses,"TBK1; compound concentrations:100 nM and 1000 nM (sheet 'Lestaurtinib' of Supplementary Table 1),run:Lestaurtinib_02601_R1,Plate:MR018",1210 nM
same,potency estimated from few doses,"TBK1; compound concentrations:100 nM and 1000 nM (sheet 'Lestaurtinib' of Supplementary Table 1),run:Lestaurtinib_02601_R2,Plate:MR018",1760 nM
same,potency estimated from few doses,"TBK1; compound concentrations:100 nM and 1000 nM (sheet 'Lestaurtinib' of Supplementary Table 1),run:Lestaurtinib_02601_R3,Plate:MR018",1700 nM
same,potency estimated from few doses,TBK1; [7],1530 nM
same,potency estimated from few doses,"TBK1; compound concentrations:100 nM and 1000 nM (sheet 'Lestaurtinib' of Supplementary Table 1),run:Lestaurtinib_02624_R1,Plate:MR020",1910 nM
same,potency estimated from few doses,"TBK1; compound concentrations:100 nM and 1000 nM (sheet 'Lestaurtinib' of Supplementary Table 1),run:Lestaurtinib_02624_R2,Plate:MR020",1400 nM
same,potency estimated from few doses,"TBK1; compound concentrations:100 nM and 1000 nM (sheet 'Lestaurtinib' of Supplementary Table 1),run:Lestaurtinib_02624_R3,Plate:MR020",1460 nM
same,potency estimated from few doses,TBK1; [8],1510 nM
same,potency estimated from few doses,"TBK1; compound concentrations:100 nM and 1000 nM (sheet 'Lestaurtinib' of Supplementary Table 1),run:Lestaurtinib_02748_R2,Plate:MR024",1310 nM
same,potency estimated from few doses,TBK1; [9],837 nM
same,potency estimated from few doses,"TBK1; compound concentrations:100 nM and 1000 nM (sheet 'Lestaurtinib' of Supplementary Table 1),run:Lestaurtinib_02752_R3,Plate:MR025",961 nM
same,potency estimated from few doses,TBK1; [10],1300 nM
same,potency estimated from few doses,TBK1; [11],972 nM
same,potency estimated from few doses,TBK1; [12],1300 nM
same,potency estimated from few doses,"TBK1; compound concentrations:100 nM and 1000 nM (sheet 'Lestaurtinib' of Supplementary Table 1),run:Lestaurtinib_02768_R2,Plate:MR028",1930 nM
same,potency estimated from few doses,"TBK1; compound concentrations:100 nM and 1000 nM (sheet 'Lestaurtinib' of Supplementary Table 1),run:Lestaurtinib_02768_R3,Plate:MR028",1330 nM
same,potency estimated from few doses,"TBK1; compound concentrations:100 nM and 1000 nM (sheet 'Lestaurtinib' of Supplementary Table 1),run:Lestaurtinib_02795_R1,Plate:MR022",1800 nM
same,potency estimated from few doses,"TBK1; compound concentrations:100 nM and 1000 nM (sheet 'Lestaurtinib' of Supplementary Table 1),run:Lestaurtinib_02795_R2,Plate:MR022",1370 nM
same,potency estimated from few doses,"TBK1; compound concentrations:100 nM and 1000 nM (sheet 'Lestaurtinib' of Supplementary Table 1),run:Lestaurtinib_02795_R3,Plate:MR022",1700 nM
same,potency estimated from few doses,TBK1; [13],976 nM
same,potency estimated from few doses,"TBK1; compound concentrations:100 nM and 1000 nM (sheet 'Lestaurtinib' of Supplementary Table 1),run:Lestaurtinib_02802_R2,Plate:MR029",1300 nM
same,potency estimated from few doses,"TBK1; compound concentrations:100 nM and 1000 nM (sheet 'Lestaurtinib' of Supplementary Table 1),run:Lestaurtinib_03172_R2,Plate:MR031",1750 nM
same,potency estimated from few doses,"TBK1; compound concentrations:100 nM and 1000 nM (sheet 'Lestaurtinib' of Supplementary Table 1),run:Lestaurtinib_03260_R1,Plate:MR033",1460 nM
same,potency estimated from few doses,"TBK1; compound concentrations:100 nM and 1000 nM (sheet 'Lestaurtinib' of Supplementary Table 1),run:Lestaurtinib_03260_R2,Plate:MR033",1580 nM
same,potency estimated from few doses,"TBK1; compound concentrations:100 nM and 1000 nM (sheet 'Lestaurtinib' of Supplementary Table 1),run:Lestaurtinib_03260_R3,Plate:MR033",1240 nM
same,potency estimated from few doses,TGFBR1; [14],1530 nM
same,potency estimated from few doses,TGFBR1; [15],1420 nM
same,potency estimated from few doses,TGFBR1; [16],1630 nM
same,potency estimated from few doses,TGFBR1; [17],1900 nM
same,potency estimated from few doses,"TGFBR1; compound concentrations:100 nM and 1000 nM (sheet 'Lestaurtinib' of Supplementary Table 1),run:Lestaurtinib_02367_R3,Plate:MR003",2070 nM
same,potency estimated from few doses,"TGFBR1; compound concentrations:100 nM and 1000 nM (sheet 'Lestaurtinib' of Supplementary Table 1),run:Lestaurtinib_02381_R1,Plate:MR004",2080 nM
same,potency estimated from few doses,"TGFBR1; compound concentrations:100 nM and 1000 nM (sheet 'Lestaurtinib' of Supplementary Table 1),run:Lestaurtinib_02407_R1,Plate:MR005",2020 nM
same,potency estimated from few doses,"TGFBR1; compound concentrations:100 nM and 1000 nM (sheet 'Lestaurtinib' of Supplementary Table 1),run:Lestaurtinib_02422_R1,Plate:MR006",964 nM
same,potency estimated from few doses,"TGFBR1; compound concentrations:100 nM and 1000 nM (sheet 'Lestaurtinib' of Supplementary Table 1),run:Lestaurtinib_02437_R2,Plate:MR007",1790 nM
same,potency estimated from few doses,TGFBR1; [18],176 nM
same,potency estimated from few doses,TGFBR1; [19],1420 nM
same,potency estimated from few doses,"TGFBR1; compound concentrations:100 nM and 1000 nM (sheet 'Lestaurtinib' of Supplementary Table 1),run:Lestaurtinib_02438_R3,Plate:MR008",1580 nM
same,potency estimated from few doses,"TGFBR1; compound concentrations:100 nM and 1000 nM (sheet 'Lestaurtinib' of Supplementary Table 1),run:Lestaurtinib_02443_R3,Plate:MR009",1320 nM
same,potency estimated from few doses,TGFBR1; [1],1750 nM
same,potency estimated from few doses,"TGFBR1; compound concentrations:100 nM and 1000 nM (sheet 'Lestaurtinib' of Supplementary Table 1),run:Lestaurtinib_02482_R3,Plate:MR011",1760 nM
same,potency estimated from few doses,TGFBR1; [2],1400 nM
same,potency estimated from few doses,"TGFBR1; compound concentrations:100 nM and 1000 nM (sheet 'Lestaurtinib' of Supplementary Table 1),run:Lestaurtinib_02496_R1,Plate:MR013",1530 nM
same,potency estimated from few doses,TGFBR1; [3],1830 nM
same,potency estimated from few doses,TGFBR1; [4],827 nM
same,potency estimated from few doses,TGFBR1; [5],1310 nM
same,potency estimated from few doses,"TGFBR1; compound concentrations:100 nM and 1000 nM (sheet 'Lestaurtinib' of Supplementary Table 1),run:Lestaurtinib_02566_R3,Plate:MR014",1340 nM
same,potency estimated from few doses,"TGFBR1; compound concentrations:100 nM and 1000 nM (sheet 'Lestaurtinib' of Supplementary Table 1),run:Lestaurtinib_02577_R3,Plate:MR016",1820 nM
same,potency estimated from few doses,TGFBR1; [6],1580 nM
same,potency estimated from few doses,TGFBR1; [7],2210 nM
same,potency estimated from few doses,"TGFBR1; compound concentrations:100 nM and 1000 nM (sheet 'Lestaurtinib' of Supplementary Table 1),run:Lestaurtinib_02606_R2,Plate:MR019",2080 nM
same,potency estimated from few doses,TGFBR1; [8],1350 nM
same,potency estimated from few doses,"TGFBR1; compound concentrations:100 nM and 1000 nM (sheet 'Lestaurtinib' of Supplementary Table 1),run:Lestaurtinib_02748_R1,Plate:MR024",1420 nM
same,potency estimated from few doses,"TGFBR1; compound concentrations:100 nM and 1000 nM (sheet 'Lestaurtinib' of Supplementary Table 1),run:Lestaurtinib_02748_R3,Plate:MR024",1750 nM
same,potency estimated from few doses,TGFBR1; [9],1600 nM
same,potency estimated from few doses,TGFBR1; [10],2020 nM
same,potency estimated from few doses,TGFBR1; [11],1360 nM
same,potency estimated from few doses,TGFBR1; [12],1570 nM
same,potency estimated from few doses,TGFBR1; [13],1540 nM
same,potency estimated from few doses,"TGFBR1; compound concentrations:100 nM and 1000 nM (sheet 'Lestaurtinib' of Supplementary Table 1),run:Lestaurtinib_02896_R3,Plate:MR030",950 nM
same,potency estimated from few doses,"TGFBR1; compound concentrations:100 nM and 1000 nM (sheet 'Lestaurtinib' of Supplementary Table 1),run:Lestaurtinib_03172_R1,Plate:MR031",1540 nM
same,potency estimated from few doses,"TGFBR1; compound concentrations:100 nM and 1000 nM (sheet 'Lestaurtinib' of Supplementary Table 1),run:Lestaurtinib_03172_R3,Plate:MR031",1580 nM
same,potency estimated from few doses,"TGFBR1; compound concentrations:100 nM and 1000 nM (sheet 'Lestaurtinib' of Supplementary Table 1),run:Lestaurtinib_03252_R1,Plate:MR032",1330 nM
same,potency estimated from few doses,"TGFBR1; compound concentrations:100 nM and 1000 nM (sheet 'Lestaurtinib' of Supplementary Table 1),run:Lestaurtinib_03252_R2,Plate:MR032",1590 nM
same,potency estimated from few doses,"TNK1; compound concentrations:100 nM and 1000 nM (sheet 'Lestaurtinib' of Supplementary Table 1),run:Lestaurtinib_02339_R1,Plate:MR001",220 nM
same,potency estimated from few doses,TNK1; [14],93.5 nM
same,potency estimated from few doses,TNK1; [15],256 nM
same,potency estimated from few doses,"TNK1; compound concentrations:100 nM and 1000 nM (sheet 'Lestaurtinib' of Supplementary Table 1),run:Lestaurtinib_02364_R2,Plate:MR002",213 nM
same,potency estimated from few doses,TNK1; [16],190 nM
same,potency estimated from few doses,"TNK1; compound concentrations:100 nM and 1000 nM (sheet 'Lestaurtinib' of Supplementary Table 1),run:Lestaurtinib_02367_R1,Plate:MR003",191 nM
same,potency estimated from few doses,TNK1; [17],208 nM
same,potency estimated from few doses,"TNK1; compound concentrations:100 nM and 1000 nM (sheet 'Lestaurtinib' of Supplementary Table 1),run:Lestaurtinib_02407_R3,Plate:MR005",213 nM
same,potency estimated from few doses,"TNK1; compound concentrations:100 nM and 1000 nM (sheet 'Lestaurtinib' of Supplementary Table 1),run:Lestaurtinib_02422_R3,Plate:MR006",75 nM
same,potency estimated from few doses,TNK1; [18],15.8 nM
same,potency estimated from few doses,TNK1; [19],65.4 nM
